Compound activity (PubChem)
Compounds with a hit are over-represented: about 28% of the library has one in this group of screens.
CYP2C9 inh: blockers of cytochrome P450 2C9 activity – biochemical, luminescence, ADME assay, primary screen; inhibition, % at 5 µM; CYP2C9 Supersomes, luciferin-H conversion; P11712; hit rate 20% among 96,000; AID 777, 2007;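 active = blocking of liver enzyme CYP2C9 beyond about 50% at 5 µM, limit read from the data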
CYP2C19 act: human CYP2C19 activators, primary screen, biochemical, luminescence; Cytochrome P450 2C19 (Homo sapiens), P33261; recombinant CYP2C19, luciferin-H EGE luminescence; active compounds read high; 0 = fully inhibited enzyme, 1 = untreated enzyme; activation factor at 5 µM; 96,000 tested, under 10 active;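 active = activation factor of at least 2 at 5 µM in the primary screen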;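 note: 0 = wells with 2.5 mM tranylcypromine and 1 = vehicle-only wells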
Target sequence (P33261 whole entry, looked up): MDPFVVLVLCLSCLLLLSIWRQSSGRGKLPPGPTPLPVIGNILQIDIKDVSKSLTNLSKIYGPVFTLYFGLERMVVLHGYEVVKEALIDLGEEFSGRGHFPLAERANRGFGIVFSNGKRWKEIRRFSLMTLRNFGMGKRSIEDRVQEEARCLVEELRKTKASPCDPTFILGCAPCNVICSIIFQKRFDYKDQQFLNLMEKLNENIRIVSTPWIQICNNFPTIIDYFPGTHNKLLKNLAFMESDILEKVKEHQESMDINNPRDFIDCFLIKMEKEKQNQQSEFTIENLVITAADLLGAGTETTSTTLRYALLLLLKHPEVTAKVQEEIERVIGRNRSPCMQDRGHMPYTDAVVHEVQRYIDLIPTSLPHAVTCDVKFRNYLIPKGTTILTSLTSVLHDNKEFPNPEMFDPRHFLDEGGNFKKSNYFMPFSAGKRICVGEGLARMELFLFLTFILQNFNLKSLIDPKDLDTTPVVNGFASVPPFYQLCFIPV
CYP2C19 inh: blockers of cytochrome P450 2C19 activity – biochemical, luminescence, ADME assay, primary screen; P33261; inhibition, % at 5 µM; CYP2C19 Supersomes, luciferin-H EGE luminescence, 30 min; AID 778, 2007; hit rate 21% among 96,000;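 active = CYP2C19 inhibition above a set limit at 5 µM in the primary screen, cut at about 50% in these data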;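 note: plate controls were negative control wells for no effect and 2.5 mM tranylcypromine positive control for full effect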
CYP2C9 activ: human CYP2C9 activators, primary screen, biochemical, luminescence | activation factor at 5 µM | hit rate 1.4% among 96,000 | recombinant CYP2C9, luciferin-H conversion; active compounds read high; factor 1 = untreated enzyme, 0 = blocked | Cytochrome P450 2C9 (Homo sapiens), P11712;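 active = activation factor of 2 or more for CYP2C9 at a 5 µM dose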;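 note: 0 = sulfaphenazole-blocked wells and 1 = vehicle-only wells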
Mac1 fbg enh: enhancers of CD11b/CD18 adhesion to fibrinogen, primary screen, K562 cells, luminescence; ATPlite luminescence; activation, % at 10 µM; Integrin beta-2 (Homo sapiens) + Integrin alpha-M (Homo sapiens), P05107+P11215; hit rate 0.07% among 93,000; AID 1499, 2009;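 active = 10 µM primary screen giving 50% or more activity, confirmed by 40% or more on retest at that dose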
Mac1 fbg inh: inhibitors of CD11b/CD18 adhesion to fibrinogen, primary screen, K562 cells, luminescence. Integrin beta-2 (Homo sapiens) + Integrin alpha-M (Homo sapiens), P05107+P11215. ATPlite luminescence; Mn2+ added to activate the integrin. inhibition, % at 10 µM. hit rate 0.54% among 93,000;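 active = primary inhibition of 50% or more at 10 µM, then 40% or more on retest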
An asterisk follows results filed as active; · = no result given.

SMILES | CYP2C9 inh | CYP2C19 act | CYP2C19 inh | CYP2C9 activ | Mac1 fbg enh | Mac1 fbg inh
Cc1cc(C)cc(-n2ccnc2SCC(=O)Nc2ccc3c(c2)OCCO3)c1 | 42.4 | 0.8 | 22.7 | 0.6 | · | ·
COc1ccc(NC2c3ccccc3C(=O)N2c2ccccn2)cc1Cl (centres undefined) | 61.1* | 0.2 | 76.0* | 0.4 | -5.1 | -4.3
Cc1nn(-c2ccccc2)c2[nH]c(=O)c(CNc3ccc4c(c3)OCCO4)cc12 | 60.8* | 0.8 | 20.8 | 0.4 | 0.6 | 15.6
O=C(Cc1cccc2ccccc12)N1CCCc2ccccc21 | -132.4 | 0.6 | 43.1 | 2.3* | · | ·
COc1ccc(NC(=O)c2ccc(NS(=O)(=O)c3c(C)noc3C)cc2)cc1OC | 22.5 | 0.9 | 6.8 | 0.8 | -1.6 | -17.1
CCCc1nc2ccccc2c(C(=O)OCC(=O)NCc2ccco2)c1CC | 70.2* | 0.5 | 45.7 | 0.3 | 1.6 | -4.8
CCOC(=O)c1c(-c2ccc(C)cc2)csc1NC(=O)CCSc1nnc2ccccn12 | · | · | · | · | -3.1 | 35.6
CN(CCOc1ccc(-c2ccn(S(=O)(=O)c3cccc4ccccc34)n2)cc1)c1ccccn1 | 49.4 | 0.5 | 50.0* | 0.5 | -1.6 | -7.3
CC(C)CNC(=O)c1cc2nc3c(c(C(F)(F)F)n2n1)CCc1ccccc1-3 | 88.4* | 0.3 | 68.1* | 0.1 | -1.1 | -3.0
COC(=O)c1ccc(CSc2nnc(-c3ccncc3)n2Cc2ccccc2)o1 | 74.2* | 0.1 | 87.2* | 0.3 | -5.3 | 2.3
O=C(NCc1ccc(F)cc1)C(c1cccs1)N(C(=O)c1csnn1)C1CC1 (centres undefined) | -13.6 | 0.8 | 22.8 | 1.1 | -0.4 | 2.0
CCOC(=O)c1ccc(NC(=O)NC(C)C2CCCO2)cc1 (centres undefined) | 9.9 | 1.1 | -6.7 | 0.9 | 2.2 | -7.3
CCOc1ccccc1NC(=O)CN(c1ccc(C)cc1)S(=O)(=O)c1c(C)n[nH]c1C | 94.8* | 0.3 | 73.3* | 0.1 | 2.3 | -4.5
Cc1ccc2c(c1)C(CCN)C(=O)N2Cc1ccccc1 (centres undefined) | -12.7 | 1.1 | -14.2 | 1.1 | -1.5 | 26.4
COc1ccc(CCn2nnnc2C(CC(C)C)N2CCN(c3ncccn3)CC2)cc1OC (centres undefined) | 76.0* | 0.7 | 33.9 | 0.2 | -3.3 | -0.7
CCCC(=O)Nc1ccccc1NC(=O)CN(C)S(=O)(=O)c1ccc(C)cc1 | 48.6 | 0.9 | 10.0 | 0.5 | -0.4 | -20.5
Clc1ccccc1CSc1nnc(-c2cccnc2)n1Cc1ccco1 | 39.4 | 0.3 | 71.1* | 0.6 | -0.4 | 44.2
O=C1C2C(c3ccccc3)C=CC(c3ccccc3)C2C(=O)N1CCO (centres undefined) | 74.5* | 0 | 99.2* | 0.3 | -4.0 | 1.7
CCOC(=O)c1c(NC=O)sc2c1CCC2 | -38.0 | 1.1 | -7.1 | 1.4 | -1.0 | -18.1
COc1ccc(CC(NC(C)=O)C(=O)NC2CCN(c3nc(C)cc(C)c3C#N)CC2)c(OC)c1 (centres undefined) | 55.3* | 0.1 | 85.7* | 0.4 | 4.6 | -3.8
Cc1nnc(C)c2c(C)n(Cc3ccc4c(c3)OCO4)c(C)c12 | 17.9 | 0.6 | 39.8 | 0.8 | · | ·
CC(OC(=O)c1cc(=O)[nH]c2ccccc12)c1ccccc1 (centres undefined) | 54.0* | 0.6 | 38.3 | 0.5 | 1.1 | -7.3
COc1cc(Br)c(C(C)NC(=O)c2ccc(C)cc2)cc1OC (centres undefined) | 24.9 | 0.7 | 34.9 | 0.8 | -5.2 | 13.2
CC(OC(=O)c1cccs1)C(=O)NCc1cccs1 (centres undefined) | 62.0* | 0 | 95.2* | 0.4 | -3.8 | -17.5
Cc1n[nH]c(C)c1Sc1ccccc1N=Cc1cc(Cl)cc([N+](=O)[O-])c1O | 26.2 | 0.8 | 19.3 | 0.7 | -5.5 | 57.3*
SMILES | CYP2C9 inh | CYP2C19 act | CYP2C19 inh | CYP2C9 activ | Mac1 fbg enh | Mac1 fbg inh
O=c1[nH][nH]c(C(F)(F)F)c1C=NCc1cccc(Cl)c1 | 33.7 | 0.3 | 68.2* | 0.7 | -5.5 | -1.0
COC(=O)CSc1nnc(-c2ccc(NS(=O)(=O)c3ccccc3)cc2)o1 | 94.2* | 0.5 | 47.4 | 0.1 | 1.7 | -3.2
Cc1cc2ncc(-c3ccc(Cl)cc3)c(N)n2n1 | 77.2* | 0.7 | 34.6 | 0.2 | -2.3 | 18.3
COc1ccc(NC(=O)CSc2nc3c(c(-c4cccs4)c2C#N)CN(C)CC3)cc1OC | 63.8* | 0.5 | 49.7 | 0.4 | · | ·
COc1cccc(C(O)c2nc3ccccc3n2C(C)C)c1 (centres undefined) | 23.2 | 0.1 | 91.2* | 0.8 | 0.0 | -0.2
CCCN(CCC)C(=O)Cn1c2ccccc2c2nc(=O)cc(C)n21 | -8.8 | 1 | 3.5 | 1.1 | -0.4 | 2.7
CC(=O)Nc1cccc(-c2csc(NCc3ccco3)n2)c1 | 39.3 | 0.5 | 48.2 | 0.6 | 7.4 | -9.4
COC(=O)c1cccc(NC(=O)CSc2nc(=O)cc(N)n2-c2ccccc2)c1 | 10.9 | 0.9 | 9.3 | 0.9 | -1.0 | 2.1
COc1ccc(OC)c(S(=O)(=O)N2CCC(C(=O)Nc3cc(C)ccc3C)CC2)c1 | -64.8 | 0.6 | 39.4 | 1.6 | -1.4 | -0.9
O=c1cc(N2CCCCC2)c(-c2ccccc2)nn1Cc1cccc(Cl)c1 | 19.8 | 0.7 | 26.7 | 0.8 | · | ·
CC1(C)C2CCC1(C)C(OC(=O)CSc1nc(N)cc(=O)[nH]1)C2 (centres undefined) | -1.3 | 0.8 | 21.6 | 1 | -4.4 | -8.4
CC1CCCC(C)N1NC(=O)c1ccc(Cl)c(S(N)(=O)=O)c1 (centres undefined) | -3.5 | 1.3 | -25.0 | 1 | -3.6 | 7.4
Cc1ccc(S(=O)(=O)/N=C(\CN2CCCCC2)N2CCOCC2)cc1 | 52.9* | 0.4 | 63.6* | 0.5 | -3.1 | -4.9
CC(C)NS(=O)(=O)c1ccc(CCC(=O)Nc2ccc3c(c2)OCO3)cc1 | 51.6* | 0.5 | 47.8 | 0.5 | -2.9 | -0.4
CCCNS(=O)(=O)c1ccc(CCC(=O)NCc2ccco2)cc1 | 20.4 | 1.1 | -6.9 | 0.8 | 1.0 | -3.7
Cc1cc2c(c(=O)n1C)C(Cc1ccccc1)C(C#N)=C(N)O2 (centres undefined) | 33.9 | 0.2 | 83.0* | 0.7 | 2.5 | -20.7
Cc1cc(C)cc(N(CC(=O)NC2CC3CCC2C3)S(C)(=O)=O)c1 (centres undefined) | -24.7 | 0.7 | 28.5 | 1.2 | 4.2 | -40.7
Cc1onc(-c2ccccc2Cl)c1C(=O)NCc1cccnc1 | -4.4 | 0.6 | 35.5 | 1 | · | ·
O=C(Nc1ccc2c(c1)OCO2)c1c(F)c(F)c(F)c(F)c1F | 0.4 | 0.6 | 38.1 | 1 | 1.6 | -7.3
